Data on 21 compounds can be found in PubChem BioAssay (NCI).

Experiment [1] can be described thus: NCI Yeast Anticancer Drug Screen. Data for the rad50 strain (AID 155).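 Note: 0% = growth of vehicle-only cultures of the same strain.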 The conditions noted are these: S. cerevisiae rad50 strain growth inhibition; at 50.0 µM; active compounds read high. Summed up:
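Inhibition values express reduced yeast growth in compound-treated cultures relative to vehicle-treated controls.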

The nature of experiment [2]: NCI Yeast Anticancer Drug Screen. Data for the mec2-1 strain (AID 157). The conditions noted are these: S. cerevisiae mec2-1 strain, at 50.0 µM, active compounds read high. Summed up:
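Vehicle-treated cultures served as reference for growth inhibition of compound-exposed mec2-1 yeast.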

The nature of experiment [3]: NCI Yeast Anticancer Drug Screen. Data for the sgs1 mgt1 strain (AID 161).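 Note: 0% = growth of cultures given vehicle only.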 Conditions: S. cerevisiae sgs1 mgt1 strain, at 50.0 µM, active compounds read high. In a few lines:
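Mutant yeast exposed to compound; growth scored against vehicle-only wells.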

The nature of experiment [4]: NCI Yeast Anticancer Drug Screen. Data for the cln2 rad14 strain (AID 165).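 Note: 0% = growth equal to vehicle treated cultures.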 Conditions: S. cerevisiae cln2 rad14 strain, at 50.0 µM, active compounds read high. Summed up:
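Each compound was tested on cln2 rad14 yeast. Inhibition of growth was calculated against vehicle-exposed controls.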

Experiment [5] in a line: NCI Yeast Anticancer Drug Screen. Data for the bub3 strain (AID 167). Conditions: S. cerevisiae bub3 mutant strain, at 50.0 µM, active compounds read high. In a few lines:
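Steps: expose the mutant yeast strain to compound; grow alongside vehicle-treated cultures; measure growth; express inhibition against the vehicle cultures.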

A short description of experiment [6]: NCI Yeast Anticancer Drug Screen. Data for the mlh1 rad18 strain (AID 175). Conditions: S. cerevisiae mlh1 rad18 strain growth inhibition; at 50.0 µM; active compounds read high. Summed up: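 Vehicle-treated cultures served as the reference for growth inhibition in a yeast strain carrying DNA damage repair alterations exposed to each compound.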

About 79,000 compounds went through this panel and 15% of them were active in at least one assay; those are over-represented in the sample as a whole. Values without a mark were called inactive. Calls of active or inactive are those of the source. Cut-off read from the data, not from the text of the source: active = growth inhibition above about 70%; inactive = the rest.

As to `CCC(=O)Oc1c2ccsc2c(OC(=O)CC)c2ccsc12`, the growth inhibition in experiment [1] was 29.1%; in experiment [2] it was 6.6%; in experiment [3], 32.1%; in experiment [4], -3.2%; in experiment [5], 29.4%; in experiment [6] it was 13.7%.
Take `Cc1ccc(NC(=S)N(C)C)cc1`: the growth inhibition in experiment [1] is 14.5%; in experiment [2], 15.9%; in experiment [3], -10.6%; in experiment [4], -71.8%; in experiment [5], 22.4%; in experiment [6] it was -23.9%.
With `CN(C)CCC1(C#N)CCCCC1`, the growth inhibition in experiment [1] is 5.3%; in experiment [2] it was 23.3%; in experiment [3], 10.4%; in experiment [4], -19.3%; in experiment [5] it was 12.4%; in experiment [6] it was 1.65%.
On to `Cc1cccc(C)[n+]1[O-]`, for which the growth inhibition in experiment [1] was 1.6%; in experiment [2], 5.25%; in experiment [3] it was -6.9%; in experiment [4], -38.8%; in experiment [5] it was 16.5%; in experiment [6] it was 0.65%.
Regarding `C1CSCCSCCSCCS1`, the growth inhibition in experiment [1] was -1.15%; in experiment [2] it was -2.55%; in experiment [3], -0.85%; in experiment [4] it was -12.4%; in experiment [5], -0.4%; in experiment [6], -11.9%.
On to `O=C(O)c1cccc(S(=O)(=O)NCCO)c1`, for which the growth inhibition in experiment [1] was -11.3%; in experiment [2] it was -8.25%; in experiment [3] it was -20.8%; in experiment [4], -1.9%; in experiment [5], -36.1%; in experiment [6], 8.5%.
Turning to `Cc1nccnc1N1CCCCC1`, the growth inhibition in experiment [1] was 19.7%; in experiment [2], -0.75%; in experiment [3], -5.8%; in experiment [4] it was 15.9%; in experiment [5], 1.9%; in experiment [6] it was -11.3%.
Consider `COc1ccc2c(c1)C(O)C(NCc1ccccc1)C2` (stereo unspecified), for which the growth inhibition is -13.6% in experiment [1]; -7.75% in experiment [2]; -0.45% in experiment [3]; -9.9% in experiment [4]; 8.5% in experiment [5]; -8.55% in experiment [6].
As to `C=Cc1ccc(-c2ccccc2)cc1`, the growth inhibition in experiment [1] is 7.1%; in experiment [2] it was -14.7%; in experiment [3], -25.5%; in experiment [4], -43.2%; in experiment [5], -5.8%; in experiment [6] it was -0.65%.
In the case of `COc1ccc2cc(NC(=O)N/N=C\c3ccc([N+](=O)[O-])cc3)ccc2c1`, the growth inhibition was 27.1% in experiment [1]; 7.35% in experiment [2]; 19.2% in experiment [3]; -8.3% in experiment [4]; 12.9% in experiment [5]; 27.4% in experiment [6].
For the compound `COc1cc2c(c([N+](=O)[O-])c1)NC(=O)C(c1ccccc1)S2` (stereo unspecified), the growth inhibition in experiment [1] is -15.9%; in experiment [2], -12.3%; in experiment [3] it was -3.45%; in experiment [4], 23.1%; in experiment [5], 15.9%; in experiment [6], -3.95%.
As for `Cc1c([N+](=O)[O-])cc(C(C)(C)C)c(OC(=O)Nc2cccc(Cl)c2)c1[N+](=O)[O-]`, the growth inhibition in experiment [1] was 60.7%; in experiment [2] it was 74% (active); in experiment [3], 79.7% (active); in experiment [4] it was 23.1%; in experiment [5], 39.1%; in experiment [6] it was 72.3% (active).
In the case of `CC(=O)Nc1ccccc1OC(=O)c1ccccc1`, the growth inhibition is 4.4% in experiment [1]; -4.4% in experiment [2]; 2.6% in experiment [3]; 11.9% in experiment [4]; 1.8% in experiment [5]; -2.5% in experiment [6].
For `CCOC(=O)CC(=O)Nc1cccc2sc3ncccc3c(=O)c12`, the growth inhibition in experiment [1] was -35.4%; in experiment [2] it was -52.6%; in experiment [3] it was -4.25%; in experiment [4] it was 15.4%; in experiment [5], 0.7%; in experiment [6], 0.2%.
Regarding `COc1ccc(Br)cc1/C=N/N=C/c1cc(Br)ccc1OC`, the growth inhibition in experiment [1] was -0.2%; in experiment [2], -21.6%; in experiment [3], 1.5%; in experiment [4], 20.9%; in experiment [5], 21.5%; in experiment [6], 23.4%.
`c1ccc(-c2ccc(N=NN3CCCC3)cc2)cc1`: the growth inhibition was 0.75% in experiment [1]; -5.6% in experiment [2]; 14.3% in experiment [3]; 6.4% in experiment [4]; -6.15% in experiment [5]; 8.1% in experiment [6].
In the case of `CC(=O)OCC(C)(C)C(OC(C)=O)C(C)C` (stereo unspecified), the growth inhibition was 16.1% in experiment [1]; 0.75% in experiment [2]; 13.8% in experiment [3]; -46.8% in experiment [4]; -0.5% in experiment [5]; 11.2% in experiment [6].
As to `COc1ccc2cc(C(C)C(O)c3cc(F)c(F)c(F)c3F)ccc2c1` (stereo unspecified), the growth inhibition was -21.1% in experiment [1]; -30.3% in experiment [2]; -10.7% in experiment [3]; 0.15% in experiment [4]; -1.25% in experiment [5]; -20.5% in experiment [6].
In the case of `C[N+](C)(C)CC(=O)N/N=C(/Cc1cc(=O)oc2cc(O)ccc12)C(=O)Nc1ccc(Cl)cc1`, the growth inhibition in experiment [1] was 7.35%; in experiment [2], -2.45%; in experiment [3] it was -11.3%; in experiment [4], -15.7%; in experiment [5], -19.8%; in experiment [6], -10.8%.
With `O=C(c1ccccc1Cl)N1CCN(c2ccccc2)CC1`, the growth inhibition was 12.9% in experiment [1]; -3.4% in experiment [2]; 0% in experiment [3]; -28.5% in experiment [4]; 9.55% in experiment [5]; -6.85% in experiment [6].
`Cc1nc(-c2cccnc2)sc1C(=O)/C=C/c1ccc(Cl)cc1Cl`: the growth inhibition in experiment [1] is 12.8%; in experiment [2], -2.05%; in experiment [3] it was 3.85%; in experiment [4], 8.55%; in experiment [5], 3.7%; in experiment [6] it was 8.95%.
